Laboratory results reported in PubChem BioAssay.
Results with a measured potency or affinity are listed apart. Activity calls are given as the source filed them. Cut-off not given; nearly all actives show IC50 up to about 0.91 µM.

Biological target: Calcium-dependent protein kinase 4 (Plasmodium falciparum (isolate 3D7)) (UniProt Q8IBS5)
Assay: PfCDPK4 kinase inhibitors, biochemical, TCAMS library (AID 1159588)
Settings: recombinant PfCDPK4, Kinase-Glo ATP depletion luminescence

Chain of Calcium-dependent protein kinase 4 (Plasmodium falciparum (isolate 3D7)) (Q8IBS5 whole entry, looked up): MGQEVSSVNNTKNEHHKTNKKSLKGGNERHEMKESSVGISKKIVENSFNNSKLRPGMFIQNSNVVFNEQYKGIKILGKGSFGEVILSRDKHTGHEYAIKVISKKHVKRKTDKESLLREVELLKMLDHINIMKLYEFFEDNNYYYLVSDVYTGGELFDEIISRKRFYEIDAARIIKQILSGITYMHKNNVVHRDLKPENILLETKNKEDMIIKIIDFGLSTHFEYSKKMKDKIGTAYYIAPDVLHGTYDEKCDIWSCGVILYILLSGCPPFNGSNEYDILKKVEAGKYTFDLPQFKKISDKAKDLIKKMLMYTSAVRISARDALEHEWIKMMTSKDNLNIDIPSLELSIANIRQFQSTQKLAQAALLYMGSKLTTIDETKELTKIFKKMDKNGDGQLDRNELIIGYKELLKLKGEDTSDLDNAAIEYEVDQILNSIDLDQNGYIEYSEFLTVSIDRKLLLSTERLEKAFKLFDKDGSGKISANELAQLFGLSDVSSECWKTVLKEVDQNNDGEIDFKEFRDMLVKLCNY

outcome, inactive:
CCCOc1cc2c(cc1OCCC)C(C=Cc1ccc(Cl)cc1Cl)=NC(C)C2 (stereo not given)
Cc1[nH]c(C)c(-c2ccc(Oc3cccc(C(F)(F)F)c3)cc2)c(=O)c1Br
COc1cc(Cc2cnc3nc(N)nc(N)c3c2C)cc(OC)c1OC
CCNC(=O)CCc1cccc(Br)c1
NC(N)=NC(=O)Nc1ccc(Cl)c([N+](=O)[O-])c1
Cc1ccc2ccncc2c1N
CCOc1cc2ncnc(Nc3ccc(OCc4c(Cl)cccc4Cl)c(OC)c3)c2cc1OCC
CC(=O)Oc1c(Cl)c(C)nc(C)c1-c1ccc(Oc2ccc(OC(F)(F)F)cc2)cc1
Nc1ccncc1C(=O)NCCCCN1CCN(c2nsc3ccccc23)CC1
CCCc1cc2c3c(N)nc(N)nc3ccc2n1CC
Cc1[nH]c(C)c(-c2ccc(Oc3ccc(Cl)cc3)cc2)c(=O)c1Cl
COc1ccc(Cc2c(Cl)nc3nc(N)nc(N)c3c2C)cc1
Nc1nc(N)c2c(ccc3c2ccn3Cc2ccc3c(c2)OCO3)n1
Cc1nc2nc(N)nc(N)c2c(C)c1Cc1ccc([N+](=O)[O-])cc1
C=CCn1ccc2c3c(N)nc(N)nc3ccc21
CCC(=C(CC)c1ccc(O)c(CNC2CCCCC2)c1)c1ccc(O)c(CNC2CCCCC2)c1
Nc1ncc(-c2ccc(S(=O)(=O)Nc3ccc(C(=O)N[C@@H](CCC(=O)O)C(=O)O)cc3)cc2)c(=O)[nH]1
COc1ccc2c(=O)c(Br)c(C)[nH]c2c1
CCCN(c1ccc(O)c(CN2CCCCC2)c1)c1ccc([N+](=O)[O-])cn1
Cn1c(=N)cc(-c2cccc(I)c2)c2c(=O)[nH]c(N)nc21
Cc1cc(=O)c(-c2ccc(Oc3ccc(OC(F)(F)F)cc3)cc2)c(C)[nH]1
NC(N)=NC(=O)Nc1cc(Br)c(Cl)c(C(F)(F)F)c1
Cc1cccc(Cn2ccc3c4c(N)nc(N)nc4ccc32)c1
CC(C)Cn1ccc2c3c(N)nc(N)nc3ccc21
Cc1cc(=O)c(-c2ccc(OCc3ccc(Cl)cc3)cc2)c(C)[nH]1
FC(F)(F)c1ccc2c(NCCCNc3ccnc4cc(C(F)(F)F)ccc34)ccnc2c1
Nc1nc(N)c2c(ccc3c2cnn3Cc2cccnc2)n1
CC(C)Cn1cc2c(ccc3nc(N)nc(N)c32)n1
CCCCCCCc1c(C)[nH]c2ccc(F)cc2c1=O
Cc1[nH]c(C)c(-c2ccc(Oc3ccccc3)cc2)c(=O)c1Br
CN(C)S(=O)(=O)n1ccc2c3c(N)nc(N)nc3ccc21
CCN(C)C(=O)n1ncc2c3c(N)nc(N)nc3ccc21
CCCCNCc1cc(Cl)c2ccccc2c1O
Cc1[nH]c(C)c(-c2ccc(Oc3cc(Cl)cc(Cl)c3)cc2)c(=O)c1Br
COc1ccc(-c2cnc(N)nc2N)cc1Cl
COc1cc(Cc2cnc(N)nc2N)cc(OCCCCNS(=O)(=O)C(F)(F)F)c1OC
CCC(C)c1cnc2nc(N)nc(N)c2c1C (stereo not given)
Cc1ccccc1OCCCc1c(C)nc(N)nc1N
COCCOCCOCCn1ccc2c3c(N)nc(N)nc3ccc21
Nc1nc(N)c2c(ccc3c2ccn3Cc2ccc(Br)cc2)n1
